This passage reports activation, Potency and activity change, negative = inhibition results from PubChem BioAssay (NCATS).

Assay [1] concerns the target Cellular tumor antigen p53 (Homo sapiens) (UniProt P04637). Nature of the assay: Primary qHTS for small molecule compounds that upregulate eGFP-tagged delta133p53alpha (in N-terminal) cells. (AID 2060322).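 For activation: cells pre-induced with doxycycline then dosed without doxycycline; series mostly up to about 56 µM; 0% = DMSO vehicle and 100% = reference activator.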 Note: nearly all actives have a fitted effect of over 75% in size. Note: potency is the fitted concentration of half-maximal effect. The note with it: NCI-H358 eGFP-delta133p53alpha fluorescence, 24 h; activation: active compounds read high. In short, it runs like this: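 NCI-H358 cells pre-induced 24 h with 10 ng/ml doxycycline for eGFP-delta133p53alpha, plated dox-free and exposed 24 h at 37C to titrated compounds. Fixed, Hoechst-stained; gated GFP peak intensity by laser scanning cytometry, normalized to DMSO (0%) and 57.5 uM 5-azacytidine (100%).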

Assay [2] deals with Aldehyde dehydrogenase, mitochondrial (Homo sapiens) (UniProt P05091). Nature of the assay: qHTS for Inhibitors of the Aldehyde Dehydrogenase Family (ALDH2) Primary screen (AID 2061308;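 note: plate controls were vehicle for no effect and reference inhibitor for full effect; nearly all actives have a fitted effect of over 55% in size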). (In general: In qHTS, concentration-response curves come from the screen itself.)
The target of assay [3] is Retinaldehyde dehydrogenase 3 (Homo sapiens) (UniProt P47895). Nature of the assay: qHTS for Inhibitors of the Aldehyde Dehydrogenase Family (ALDH1A3) Primary screen (AID 2061315).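 Note: plate controls were DMSO vehicle for no effect and reference inhibitor for full effect.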

Molecules are shown by their SMILES. Inconclusive results are not listed. Values without a mark were called inactive. The source made the active and inactive calls. Calls come from the whole dose curve; as a rule, active = well fitted curve in the direction sought with a large enough effect; inconclusive = small, poorly fitted or top-dose-only effect, or another doubt; inactive = no such curve, though single readings can be large; an effect the other way counts as inactive or inconclusive.

Chain of Cellular tumor antigen p53 (Homo sapiens) (P04637 whole entry, looked up): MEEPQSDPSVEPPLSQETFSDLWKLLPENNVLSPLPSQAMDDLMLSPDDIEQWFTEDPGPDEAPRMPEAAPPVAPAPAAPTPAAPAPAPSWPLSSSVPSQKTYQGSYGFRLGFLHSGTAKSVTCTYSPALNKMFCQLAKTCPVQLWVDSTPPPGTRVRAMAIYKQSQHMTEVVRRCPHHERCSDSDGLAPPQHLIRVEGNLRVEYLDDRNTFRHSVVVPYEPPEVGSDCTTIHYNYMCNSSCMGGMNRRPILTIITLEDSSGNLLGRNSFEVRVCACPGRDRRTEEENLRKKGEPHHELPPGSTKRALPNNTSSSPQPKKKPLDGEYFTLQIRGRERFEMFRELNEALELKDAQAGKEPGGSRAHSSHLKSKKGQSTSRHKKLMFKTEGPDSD

For the molecule `C=CC(C)(O)CC/C=C(\C)C(=O)O[C@@H]1[C@@H](O)[C@H](OC(C)(C=C)CC/C=C(\C)C(=O)O)O[C@H](CO)[C@H]1OC(=O)/C(C)=C/CCC(C)(O)C=C` (stereo partly specified), the activation in assay [1] is 9.92%. Also, the Potency result in assay [2] and in assay [3] was “inactive” in each case.

Take `OC[C@H]1O[C@@H](OCCc2ccc(O)cc2)[C@H](O)[C@@H](O)[C@@H]1O`: in assay [1], the activation was -13.7%. Besides, the Potency entry in assay [2] and in assay [3] was “inactive” in each case.

`C[C@@H]1O[C@@H](O[C@H]2[C@H](O)[C@@H](O[C@@H]3O[C@H](CO)[C@H](O)[C@H](O)[C@H]3O)[C@H](O[C@H]3CC[C@@]4(C)C(CC[C@]5(C)C4CC=C4[C@@H]6CC(C)(C)CC[C@]6(C(=O)O[C@@H]6O[C@H](CO)[C@@H](O)[C@H](O)[C@H]6O)CC[C@]45C)C3(C)C)O[C@@H]2C(=O)O)[C@H](O)[C@H](O)[C@H]1O` (stereo partly specified): the activation in assay [1] is 5.34%. The Potency result in assay [2] and in assay [3] was “inactive” in each case.

Turning to `CC(=O)OC1C(O)C(C)=C(CCC(C)CC(=O)O)C2(C)CCCC(C)(C)C12` (stereo unspecified), the activation in assay [1] is 3.82%. Also, the Potency entry in assay [2] and in assay [3] was “inactive” in each case.

Take `CC(=O)O[C@@H]1C[C@@]23C[C@@]24CC[C@H](O[C@@H]2OC[C@H](O)[C@H](O)[C@H]2O)C(C)(C)[C@@H]4CC[C@H]3[C@]2(C)[C@@H](O)C34O[C@H](C[C@@H](C)[C@@H]3[C@@]12C)[C@@H](C(C)(C)O)O4`: the Potency in assay [1] is 3.79 µM (active). In addition, the Potency result in assay [2] and in assay [3] was “inactive” in each case.

With `CC(C)/C=C1\NC(=O)C(C(C)C)n2c1nc1ccccc1c2=O` (stereo unspecified), in assay [1], the activation is -10.7%. The Potency result in assay [2] and in assay [3] was “inactive” each time.

Regarding `CC1CCC2C(=CCC(O)C2(C)C)C1(C)Cc1c(O)cc(CO)c(C=O)c1O` (stereo unspecified), the activation in assay [1] is 9.92%. In addition, the Potency entry in assay [2] and in assay [3] was “inactive” in each case.

For `C=C1[C@H]2CCC3[C@]4(C)CCC[C@@](C)(C(=O)O)C4CC[C@]3(C2)[C@H]1OC(C)=O` (stereo partly specified), the activation in assay [1] is -17.6%. Further, the Potency result in assay [2] and in assay [3] was “inactive” each time.

As for `C[C@@H]1CC[C@]2(C(=O)O)CC[C@]3(C)C(=CCC4[C@@]5(C)C[C@@H](O)[C@H](O)[C@@](C)(CO)C5CC[C@]43C)C2[C@]1(C)O` (stereo partly specified), the activation in assay [1] was 29.5%. Moreover, the Potency result in assay [2] and in assay [3] was “inactive” in each case.

Take `C[C@@H]1C[C@H]2O[C@@]3(O[C@@H]2C(C)(C)O)C(O)[C@@]2(C)C4CCC5C(C)(C)[C@@H](O[C@H]6OC[C@H](O)[C@@H](O)[C@@H]6O)CC[C@@]56C[C@@]46CC[C@]2(C)C13` (stereo partly specified): the activation in assay [1] was -26.7%. Besides, the Potency entry in assay [2] and in assay [3] was “inactive” each time.

Regarding `CC(C)=CCC[C@](C)(O[C@@H]1O[C@H](CO[C@@H]2O[C@H](CO)[C@@H](O)[C@H](O)[C@H]2O)[C@@H](O)[C@H](O)[C@H]1O)C1CC[C@]2(C)[C@@H]1[C@H](O)CC1[C@@]3(C)CC[C@H](O[C@@H]4O[C@H](CO)[C@@H](O)[C@H](O)[C@H]4O[C@@H]4O[C@H](CO)[C@@H](O)[C@H](O)[C@H]4O)C(C)(C)[C@@H]3CC[C@]12C` (stereo partly specified), in assay [1], the activation was -6.25%. Besides, the Potency entry in assay [2] and in assay [3] was “inactive” throughout.

Turning to `N[C@H]1C[C@H]1c1ccc(-c2cccc(O)c2)cc1`, the activation in assay [1] was 1.67%. In addition, the Potency result in assay [2] and in assay [3] was “inactive” throughout.

Consider `CC(C)(O)C1CC=C(C(=O)OC[C@H]2O[C@@H](OC(=O)C3=CCC(C(C)(C)O)CC3)[C@H](O)[C@@H](O)[C@@H]2O)CC1` (stereo partly specified), for which the activation in assay [1] was -8.4%. In addition, the Potency entry in assay [2] and in assay [3] was “inactive” throughout.

With `C=C1C[C@@]23CCC4[C@@](C)(CCC[C@@]4(C)C(=O)OC)C2CC[C@@H]1C3` (stereo partly specified), the activation in assay [1] was -32.8%. In addition, the Potency result in assay [2] and in assay [3] was “inactive” each time.

Regarding `CC1CCC2C(C(=O)O)=CC3C(O)C(C)(C)CC123` (stereo unspecified), the activation in assay [1] is -0.763%. The Potency result in assay [2] and in assay [3] was “inactive” throughout.

For the molecule `CC(=O)c1[nH]cc(CCC(=O)O)c1CC(=O)O`, in assay [1], the activation is -15.3%. Also, the Potency result in assay [2] and in assay [3] was “inactive” throughout.

As for `C=C1C[C@]23C[C@H]1CC[C@H]2[C@]1(C)CCC[C@@]2(CO)C(=O)O[C@H]([C@H]21)[C@@H]3O`, the activation in assay [1] is -6.11%. The Potency entry in assay [2] and in assay [3] was “inactive” throughout.

Consider `CC(C)CC(=O)O[C@@H]1OC=C(CO[C@@H]2O[C@H](CO)[C@@H](O)[C@H](O)[C@H]2O)[C@H]2[C@@H]3O[C@H]3[C@@](O)(CO)[C@@H]12`, for which the activation in assay [1] was -3.05%. Further, the Potency entry in assay [2] and in assay [3] was “inactive” in each case.

On to `CN(C)C(=O)CNC(=O)Cc1ccccc1`, for which the activation in assay [1] is 5.02%. In addition, the Potency result in assay [2] and in assay [3] was “inactive” each time.

In the case of `CC1OC(O[C@@H]2[C@H](O)[C@@H](OC3OC(CO)C(O)C(O)C3O)[C@H](OC(=O)[C@]34CCC(C)(C)C[C@H]3C3=CCC5[C@@]6(C)CC[C@H](O[C@@H]7O[C@H](C(=O)O)[C@@H](O)[C@H](O[C@@H]8OC[C@@H](O)[C@H](O)[C@H]8O)[C@H]7O[C@@H]7O[C@H](CO)[C@H](O)[C@H](O)[C@H]7O)[C@@](C)(C=O)C6CC[C@@]5(C)[C@]3(C)C[C@H]4O)O[C@@H]2C)C(O)C(O)C1OC1OCC(O)C(O)C1O` (stereo partly specified), the activation in assay [1] was 5.34%. Further, the figures for the activity change, negative = inhibition in assay [2] and in assay [3] were 2.11% [at 11.2 µM] and 11.9% [at 11.2 µM], respectively.

Consider `CC1OC(OC2C(CO)OC(OCC3OC(OC(=O)C45CCC(C)(C)CC4C4=CCC6C7(C)CCC(OC8OC(CO)C(O)C(OC9OC(CO)C(O)C(O)C9O)C8O)C(C)(C)C7CCC6(C)C4(C)CC5)C(O)C(O)C3O)C(O)C2O)C(O)C(O)C1OC1OC(CO)C(O)C(O)C1O` (stereo unspecified), for which the activation in assay [1] is -2.29%. Also, the activity change, negative = inhibition in assay [2] was -2.7% [at 11.2 µM]; in assay [3], 7.19% [at 11.2 µM].

As for `C=CC(C)(O)C1CC2C3(C)CCCC(C)(C)C3C(O)C(O)C2(C)O1` (stereo unspecified), the activation in assay [1] was -9.82%. The Potency entry in assay [2] and in assay [3] was “inactive” in each case.
